Results filed as inconclusive are left out. Unmarked numbers belong to inactive results. Calls of active or inactive are those of the source. Calls come from the whole dose curve; as a rule, active = well fitted activation curve with a large enough effect; inconclusive = small, poorly fitted or top-dose-only effect; inactive = flat fitted curve, though single readings scatter.
Assay: qHTS for Inhibitors of Cell Surface uPA Generation: Confirmatory Assay for Cherry-picked Compounds; for inhibition: 0% is about no effect
Conditions: cell surface uPA activity generation, qHTS confirmation; series mostly up to 115 µM; inhibition: at the top concentration
Outline: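 RAW 264.7 cells at 4000/well, incubated overnight, then treated with compounds. After 24 h at 37 C, viability was read by ATPlite luminescence. An increase in signal indicates blocked uPA-dependent LF entry.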
Potency is the fitted concentration of half-maximal effect.

Compound	inhibition [%]	Potency
Cc1nn(-c2ccc(F)cc2)c(C)c1NS(=O)(=O)c1ccc(Cl)cc1	-2	–
CCNC(=S)NNC(=O)C(c1ccccc1)c1ccccc1	1.11	–
COc1ccc(C2C(C(=O)c3ccc(C)o3)=C(O)C(=O)N2CC2CCCO2)cc1OC (centres undefined)	0.493	–
COc1ccc(CCNC(=O)Cn2cccc2C(=O)c2ccccc2)c(OC)c1	-2.23	–
Cc1c(NC(=S)Nc2ccc(Cl)cc2)c(=O)n(-c2ccccc2)n1C	-0.742	–
CC[C@]1(C(=O)OC)[C@H]2C(=O)N(C)C(=O)[C@H]2[C@H]2CN(C)C(=NC3CCCCC3)N21	0.58	–
COc1cc(OC)cc(C(=O)NC(C(=O)Nc2ccc3c(c2)CCC3)C(C)C)c1 (centres undefined)	-0.295	–
CC(=O)N1CCN(C(=O)CSc2cc(C)c(Br)cc2C)CC1	-1.37	–
NC(=O)c1ccc(NC(=O)CN2CCN(S(=O)(=O)c3ccc4ccccc4c3)CC2)cc1	1.49	–
O=c1ccc(S(=O)(=O)N2CCCC2)c[nH]1	-0.713	–
COc1ccccc1N1CCN(CC(=O)c2c(C)[nH]c3ccccc23)CC1	1.37	–
CC(CCc1ccccc1)NC(=O)c1ccc(NC(=O)c2cccc(Br)c2)cc1 (centres undefined)	-0.796	–
C[n+]1c2cc(N)ccc2cc2ccc(N)cc21	-3.52	–
C=CCOC(=O)C1=C[C@@H](c2coc3ccccc3c2=O)C[C@@H](OCc2ccc(CO)cc2)O1	-1.97	–
CCOc1ccc(C(=O)NCC(=O)N2CCN(C/C=C/c3ccccc3)CC2)cc1OCC	-1.3	–
Cc1cccc(CCNC(=O)Cc2ccc(NC3=NC4CS(=O)(=O)CC4S3)cc2)c1 (centres undefined)	5.41	–
CCc1cc(CC)c(/C=N/NC(N)=O)c(CC)c1	-1.12	–
COc1ccc(C(=O)c2sc(Nc3ccccc3)nc2N)cc1	9.15	–
CCn1nc(C)c(CNC(=O)C2CCC(=O)N(CCc3ccc(OC)cc3)C2)c1C (centres undefined)	-1.73	–
CC(C(=O)Nc1nccs1)c1ccc([N+](=O)[O-])cc1 (centres undefined)	4.15	–

Compound	inhibition [%]	Potency
C=CS(=O)(=O)c1ccc(Oc2ccc(S(=O)(=O)C=C)cc2)cc1	–	58.5 µM (active)
CCc1nccn1CCC(=O)N1CCc2c([nH]c3ccccc23)C1CC(C)C (centres undefined)	-0.754	–
CCOC(=O)CN1C(=O)N[C@@H](c2ccccc2)C(C(C)=O)=C1C	0.539	–
CCc1nc(SCC(N)=O)c2c(=O)n(C)c(=O)n(C)c2n1	-0.0006	–
COc1cccc(CNC(=O)C2CCCN(S(=O)(=O)c3ccc4c(c3)C(C)(C)C(=O)N4C)C2)c1 (centres undefined)	-0.161	–
Cc1ccc2cc(C=O)c(Cl)nc2c1	-1.38	–
COc1ccc(OC)c(S(=O)(=O)N2CCC(NC(=O)c3ccccc3)CC2)c1	1.52	–
COCCN(C(=O)CSc1nnc(-c2ccncc2)n1C)c1c(N)n(CC(C)C)c(=O)[nH]c1=O	-1.56	–
COc1ccc(C2=NS(=O)(=O)N(C)C(C(=O)NCc3ccccn3)=C2)cc1	-2.51	–
Cc1ccc(/C=C/C(=O)O)cc1S(=O)(=O)N1CCc2ccccc21	-3.41	–
CCCCN(CC(=O)NCc1ccc(F)cc1)C(=O)c1ccco1	1.54	–
COc1ccc([C@@H]2[C@@H]3C(=O)N(C(C)(C)C)C(=O)[C@@H]3[C@]3(C)C(=O)N(c4cccc(Cl)c4)C(=O)N23)cc1	4.69	–
Cc1ccc(S(=O)(=O)N2CCOCC2)cc1NC(=O)CSc1nc(N)cc(N)n1	-3.34	–
C[C@@]12C(=O)N(CC3CCCO3)CC(=O)N1[C@H]1c3cc(Cl)ccc3OC[C@@H]1[C@@H]2c1ccccc1 (some centres undefined)	-2.79	–
COc1cc(C2NC(=O)NC(C)=C2C(=O)OCC2CCCCC2)ccc1O (centres undefined)	-0.323	–
CC(C)CCN1C(=O)c2ccc(-c3nc4ccccc4c(=O)o3)cc2C1=O	-1.5	–
CC(C)OC(=O)Nc1ccc(-c2ccc(NC(=O)OC(C)C)cc2Cl)c(Cl)c1	7.93	–
COc1ccc(C(=O)CC(=O)C(=O)Nc2ccccc2)cc1	-3.21	–
O=C(Nc1ccc(NC(=O)c2ccco2)c(Cl)c1)c1ccccc1	-0.468	–

Source: PubChem BioAssay AID720519 (National Center for Advancing Translational Sciences (NCATS), 2013)
